Eleven molecules from PubChem BioAssay can be followed below.

The structures appear in SMILES notation. A number with no mark means an inactive call. Activity calls are given as the source filed them. Cut-off read from the data, not from the text of the source, unless noted: active = inhibition above about 33%; inactive = the rest.

Experiment [1] can be described thus: StAR promoter reporter inhibitors, counter-screen for LRH-1 inverse agonist project, cell-based, luminescence, high throughput (AID 651611; in the data active = inhibition above about 28%). As to conditions: StAR promoter luciferase reporter counterscreen, at 3.6 µM, stronger effect = higher value. In general terms: The purpose of a counterscreen is to sort out artefacts and off-target activity.
For experiment [2], the target named is Nuclear receptor subfamily 5 group A member 2 (Homo sapiens) (UniProt O00482). The experiment is described as follows: NR5A2 activity suppression in reporter cells – cell-based, luminescence, confirmation (AID 651613; in the data active = inhibition above about 42%;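 note: HEK293T cells co-transfected with LRH-1 and StAR promoter luciferase reporter; 0% = vehicle wells and 100% = parental cells lacking receptor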). As to conditions: cell-based LRH-1 luciferase reporter, inverse agonism; at 3.6 µM; stronger effect = higher value. (A reporter such as luciferase makes a cellular process visible.)
Chain of Nuclear receptor subfamily 5 group A member 2 (Homo sapiens) (O00482 whole entry, looked up): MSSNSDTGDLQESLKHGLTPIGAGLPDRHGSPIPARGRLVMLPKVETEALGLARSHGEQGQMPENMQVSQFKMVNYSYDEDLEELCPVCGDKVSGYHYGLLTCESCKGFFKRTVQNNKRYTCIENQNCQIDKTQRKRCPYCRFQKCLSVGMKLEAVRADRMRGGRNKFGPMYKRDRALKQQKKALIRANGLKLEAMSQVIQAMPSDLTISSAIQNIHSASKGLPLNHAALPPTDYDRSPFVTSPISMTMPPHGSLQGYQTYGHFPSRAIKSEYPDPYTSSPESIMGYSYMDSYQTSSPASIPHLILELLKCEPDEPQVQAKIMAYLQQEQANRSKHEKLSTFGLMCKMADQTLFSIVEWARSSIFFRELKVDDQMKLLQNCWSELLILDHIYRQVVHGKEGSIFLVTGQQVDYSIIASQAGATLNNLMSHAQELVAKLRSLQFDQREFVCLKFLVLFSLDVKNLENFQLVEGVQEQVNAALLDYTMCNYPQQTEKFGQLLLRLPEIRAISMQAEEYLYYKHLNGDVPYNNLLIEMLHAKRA

The target of experiment [3] is Steroidogenic factor 1 (Homo sapiens) (UniProt Q13285). Nature of the experiment: inverse agonism at SF1 nuclear receptor – cell-based, luminescence, high throughput, counter-screen for LRH-1 inverse agonist project (AID 651614; in the data active = inhibition above about 44%;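 note: cells cotransfected with StAR promoter reporter and SF1 expression vector; 0% = vehicle on cells with receptor and 100% = vehicle on cells lacking receptor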). The conditions noted are these: cell-based SF1 luciferase reporter, at 3.6 µM, stronger effect = higher value.
Chain of Steroidogenic factor 1 (Homo sapiens) (Q13285 whole entry, looked up, the tested form may be a part): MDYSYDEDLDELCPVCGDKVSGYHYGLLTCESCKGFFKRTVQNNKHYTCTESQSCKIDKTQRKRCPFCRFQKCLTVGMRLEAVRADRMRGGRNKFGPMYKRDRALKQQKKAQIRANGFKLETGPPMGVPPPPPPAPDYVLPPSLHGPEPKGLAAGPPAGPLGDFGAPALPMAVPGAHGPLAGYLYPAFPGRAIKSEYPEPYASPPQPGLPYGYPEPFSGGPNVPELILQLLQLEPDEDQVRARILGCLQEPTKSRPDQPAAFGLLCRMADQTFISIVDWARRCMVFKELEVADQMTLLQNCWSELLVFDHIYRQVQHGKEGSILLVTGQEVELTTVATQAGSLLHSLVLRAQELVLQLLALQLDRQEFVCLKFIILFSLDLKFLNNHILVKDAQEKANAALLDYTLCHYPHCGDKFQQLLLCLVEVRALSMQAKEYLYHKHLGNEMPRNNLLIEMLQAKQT
Experiment [4] can be described thus: compounds suppressing VP16-driven luciferase signal – cell-based, luminescence, high throughput, counter-screen for LRH-1 inverse agonist project (AID 651615). The conditions noted are these: Gal4-VP16 luciferase reporter cells, at 3.6 µM, stronger effect = higher value.
Experiment [5] deals with transactivating tegument protein VP16 (Human herpesvirus 1). The experiment is described as follows: compounds suppressing VP16-driven luciferase signal – cell-based, luminescence, single concentration, counter-screen for SRC2 inhibitor project (AID 652007; in the data active = inhibition above about 36%). The conditions noted are these: cell-based VP16 transactivation luciferase reporter, at 8.9 µM, stronger effect = higher value.

Experiment [6] concerns the target Nuclear receptor coactivator 2 (Homo sapiens) (UniProt Q15596). The experiment is described as follows: inhibition of GAL4-SRC2 driven luciferase expression – cell-based, luminescence, HEK293, triplicate, confirmation (AID 652008;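 active = mean inhibition above 46.5%, the solvent-only control mean plus 3 SD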;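 note: 0% = DMSO-treated cells and 100% = Gossypol at 36 µM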). As to conditions: HEK293 GAL4-SRC2 luciferase reporter, at 8.9 µM, stronger effect = higher value.

Chain of Nuclear receptor coactivator 2 (Homo sapiens) (Q15596 whole entry, looked up, the tested form may be a part): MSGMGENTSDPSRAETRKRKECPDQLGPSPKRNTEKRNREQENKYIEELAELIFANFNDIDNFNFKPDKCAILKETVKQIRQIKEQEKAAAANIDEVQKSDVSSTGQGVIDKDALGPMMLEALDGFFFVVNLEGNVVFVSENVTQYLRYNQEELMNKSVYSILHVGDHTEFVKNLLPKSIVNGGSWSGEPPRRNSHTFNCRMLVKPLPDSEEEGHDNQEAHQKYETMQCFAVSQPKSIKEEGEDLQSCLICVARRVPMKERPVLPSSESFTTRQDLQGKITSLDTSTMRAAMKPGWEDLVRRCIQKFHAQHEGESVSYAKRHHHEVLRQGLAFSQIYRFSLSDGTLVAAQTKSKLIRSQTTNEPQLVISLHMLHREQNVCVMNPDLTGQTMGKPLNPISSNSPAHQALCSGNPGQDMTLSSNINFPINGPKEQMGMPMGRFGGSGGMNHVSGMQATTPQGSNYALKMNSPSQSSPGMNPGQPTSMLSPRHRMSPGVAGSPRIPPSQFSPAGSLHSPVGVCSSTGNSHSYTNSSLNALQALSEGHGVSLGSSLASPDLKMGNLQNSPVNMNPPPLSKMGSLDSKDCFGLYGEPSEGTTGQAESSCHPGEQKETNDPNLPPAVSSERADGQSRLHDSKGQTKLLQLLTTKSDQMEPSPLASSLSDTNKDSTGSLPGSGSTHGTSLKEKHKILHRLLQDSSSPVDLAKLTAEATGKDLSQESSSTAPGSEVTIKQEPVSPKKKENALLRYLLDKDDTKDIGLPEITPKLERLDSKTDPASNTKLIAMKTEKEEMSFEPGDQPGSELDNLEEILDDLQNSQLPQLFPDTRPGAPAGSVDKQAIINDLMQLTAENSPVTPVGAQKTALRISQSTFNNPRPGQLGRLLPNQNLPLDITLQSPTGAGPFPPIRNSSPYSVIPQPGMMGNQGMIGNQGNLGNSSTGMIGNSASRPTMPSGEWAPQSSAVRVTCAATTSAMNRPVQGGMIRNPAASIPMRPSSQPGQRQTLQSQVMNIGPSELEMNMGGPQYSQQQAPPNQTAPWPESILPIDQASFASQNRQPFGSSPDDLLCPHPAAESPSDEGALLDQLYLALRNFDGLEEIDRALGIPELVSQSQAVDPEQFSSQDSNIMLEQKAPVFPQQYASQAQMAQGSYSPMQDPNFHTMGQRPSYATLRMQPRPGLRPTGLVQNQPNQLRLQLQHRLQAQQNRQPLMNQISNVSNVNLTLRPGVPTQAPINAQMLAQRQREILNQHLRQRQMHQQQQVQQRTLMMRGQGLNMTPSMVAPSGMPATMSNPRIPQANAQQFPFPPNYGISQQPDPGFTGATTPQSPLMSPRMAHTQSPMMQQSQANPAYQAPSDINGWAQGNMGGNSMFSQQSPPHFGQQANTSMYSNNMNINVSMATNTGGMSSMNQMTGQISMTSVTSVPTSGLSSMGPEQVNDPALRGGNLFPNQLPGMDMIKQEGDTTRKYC

On to `CCN(CC)CCC(=O)N1C/C(=C/c2ccccc2)C(=O)/C(=C\c2ccccc2)C1`, for which the inhibition – broadly, the drop in the measured response relative to a control, in per cent – in experiment [1] was 57.8% (active); in experiment [2] it was 84.4% (active); in experiment [3], 86.8% (active); in experiment [4] it was 76.2% (active); in experiment [5] it was 84.8% (active); in experiment [6], 23.6%.
For `COc1ccc(CCNC(=O)COC(=O)C2CC2C)cc1` (stereo not drawn), the inhibition in experiment [1] was 3.36%; in experiment [2] it was 47.1% (active); in experiment [3], 48.6% (active); in experiment [4], 2.63%.
The matching figures for `O=C(COC(=O)c1ccc(=O)n(Cc2ccccc2)n1)Nc1ccc2c(c1)OCCO2`: 11.8%, 51.1% (active), 43.7% (active) and -13.9%.
The matching figures for `COc1ccc(-c2nn(C)c(=O)c3ccccc23)cc1NS(C)(=O)=O`: 49.6% (active), 53.6% (active), 41.2% and -52.2%.
The matching figures for `COc1ccc(/C=N/OCC(=O)NC(c2ccccc2)c2ccccc2)cc1OC`: 30.5% (active), 72.7% (active), 66.4% (active) and 54.7% (active).
For the molecule `O=C(COc1ccc(Nc2ccccc2)cc1)Nc1ccncc1`, the inhibition in experiment [1] was 19.2%; in experiment [2], 52.8% (active); in experiment [3], 51.6% (active); in experiment [4] it was 41.4% (active).
In the case of `COc1ccc(NC(=O)C2=CC(c3ccc(OC)c(OC)c3)=NS(=O)(=O)N2C)cc1`, the inhibition is 1.44% in experiment [1], 56.3% (active) in experiment [2], 49.4% (active) in experiment [3] and 18.4% in experiment [4].
The like results for `O=C(Nc1nc2ccc(F)cc2s1)c1ccc([N+](=O)[O-])o1` were, in that order, -101%, 0.34%, 10% and -93.2%.
The matching figures for `COc1ccccc1NC(=O)c1ccc(NC(=O)CSc2nnnn2C)cc1`: 4.14%, 59% (active), 55.5% (active) and -1.96%.
As to `CC1C/C(=C\c2cccnc2)C(=O)/C(=C/c2cccnc2)C1` (stereo not drawn), the inhibition in experiment [1] was 61.9% (active); in experiment [2], 100% (active); in experiment [3], 95.6% (active); in experiment [4], 91.5% (active); in experiment [5], 98% (active); in experiment [6], 93.9% (active).
For the molecule `O=C(CCl)N(c1ccc(Cl)cc1)c1c[nH]c2ccccc12`, the inhibition in experiment [1] is 25.4%; in experiment [2] it was 67.1% (active); in experiment [3], 58% (active); in experiment [4], 30.4%.
